Only some compounds are listed: those with a hit (about 21% of all), similar ones and a draw of the others.
TDP1 cell CPT – qHTS for Inhibitors of human tyrosyl-DNA phosphodiesterase 1 (TDP1): qHTS in cells in presence of CPT; chicken DT40 Tdp1-/-;hTDP1 cells + 20 nM CPT, ATP luminescence, 48 h; Potency, µM (titrated, usually from 46.2 µM), for inactives: at the top dose activity change, negative = growth inhibition, actives largely listed as inhibitors; 12% of 420,000 active; AID 686979, 2013; further: potency means the concentration at half of the fitted maximal effect; on the % scale 0 is the no-effect control and ±100 the full control effect; nearly all actives have a fitted effect of over 55% in size
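Chicken DT40 Tdp1-/- cells stably complemented with human TDP1 were seeded at 400 cells/well in medium containing 20 nM camptothecin, exposed to pin-transferred compounds, and grown at 37 °C for at least 48 hr. Viability was read as ATP luminescence.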
DRD3 agonist – qHTS of D3 Dopamine Receptor Agonist: qHTS. D(3) dopamine receptor (Homo sapiens), P35462. D3R DiscoveRx beta-arrestin cells, luminescence, 90 min. max activation, %. 0.58% of 410,000 active. AID 652048, 2013; in the data active means max activation above about 30%; further: 0% is about no effect
Target sequence (P35462 whole entry, looked up): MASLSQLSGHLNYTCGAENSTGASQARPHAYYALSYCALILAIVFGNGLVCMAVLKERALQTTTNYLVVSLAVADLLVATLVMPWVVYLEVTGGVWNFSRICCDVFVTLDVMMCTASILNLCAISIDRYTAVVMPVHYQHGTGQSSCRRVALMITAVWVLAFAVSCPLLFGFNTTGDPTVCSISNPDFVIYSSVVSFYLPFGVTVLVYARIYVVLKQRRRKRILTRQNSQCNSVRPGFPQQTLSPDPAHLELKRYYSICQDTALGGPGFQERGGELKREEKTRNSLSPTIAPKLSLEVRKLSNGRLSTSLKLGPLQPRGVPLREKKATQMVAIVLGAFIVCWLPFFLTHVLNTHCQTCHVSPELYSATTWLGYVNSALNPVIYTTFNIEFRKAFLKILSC
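Agonist mode: compounds and dopamine controls were applied to plated cells for 90 min at 37 degrees C after an overnight attachment at 1500 cells/well. Luminescent read-out followed 30 - 60 minutes at room temperature with DiscoveRx detection reagent.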
ClpP mod – qHTS Assay for Activators of ClpP; ATP-dependent Clp protease proteolytic subunit (Bacillus subtilis (strain 168)), P80244; purified B. subtilis ClpP, FRET peptide cleavage, 20 min; Potency, µM (series often up to 57.5 µM), for inactives: top-dose activity change, negative = active; 1.9% of 340,000 active; AID 651965, 2013; active means well fitted falling curve with a large enough effect; inconclusive means small, poorly fitted or top-dose-only effect; inactive means no such curve, though single readings can be large or run the other way; further: potency means the concentration at half of the fitted maximal effect; the source files actives as falling curves though it sought activators and does not explain the sign; nearly all actives have a fitted effect of over 65% in size
Target sequence (P80244 whole entry, looked up): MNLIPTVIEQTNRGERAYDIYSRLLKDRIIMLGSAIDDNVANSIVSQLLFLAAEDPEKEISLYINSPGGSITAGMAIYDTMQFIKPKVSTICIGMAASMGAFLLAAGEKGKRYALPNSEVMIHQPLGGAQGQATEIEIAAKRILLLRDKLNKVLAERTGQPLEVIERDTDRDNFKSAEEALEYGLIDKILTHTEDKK
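ClpP 10 microg/mL final, pH 8 Tris/KCl buffer with BSA, glycerol, Tween-20; compound pinned in; FRET-FV substrate; RT 20 min; Ex320/Em430; ΔFRET vs ADEP 5.8 microM, DMSO, no enzyme.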
DT40 TDP1 no CPT – qHTS for Inhibitors of human tyrosyl-DNA phosphodiesterase 1 (TDP1): qHTS in cells in absence of CPT; DT40 Tdp1-/- hTDP1 cells, no CPT, ATP luminescence, 48 h; Potency, µM (highest dose often 46.2 µM), for inactives: at the highest dose activity change, negative = growth inhibition, usual class: inhibitors; 15% of 420,000 active; AID 686978, 2013; further: potency means the concentration at half of the fitted maximal effect; on the % scale 0 is the no-effect control and ±100 the full control effect; nearly all actives have a fitted effect of over 55% in size
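DT40 Tdp1-/-;hTDP1 cells, no CPT (DMSO vehicle only), 400 cells/well; compounds pin-transferred; ≥48 hr, 37 °C; CellTiter-Glo 30 min RT dark, luminescence read.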
IL-1B inflam inh – qHTS for Inhibitors of Inflammasome Signaling: IL-1-beta AlphaLISA Primary Screen | THP-1 LPS/ATP IL-1B secretion, AlphaLISA, 16 h; stronger effect = lower value | activity change, % at 57.5 µM | 4.7% of 360,000 active; in the data active means activity change below about -50%; inconclusive means mostly about -30% to -49%; further: on the % scale 0 is the no-effect control and ±100 the full control effect
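THP-1 cells pretreated 1 hr with compounds (up to 57.5 uM final), then stimulated with LPS (250 ng/mL final) plus ATP (1.25 mM final); secreted IL-1B measured by AlphaLISA after 16 hr, decreased signal indicating inhibition.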
DRD3 antagonist – qHTS of D3 Dopamine Receptor Antagonist: qHTS. D(3) dopamine receptor (Homo sapiens), P35462. D3R cells, DiscoveRx beta-arrestin luminescence, antagonist mode; stronger effect = lower value. max response, negative = inhibition, %. 2.5% of 360,000 active; in the data active means max response below about -50%; inconclusive means no clear call, values can overlap the other calls; further: on the % scale 0 is the no-effect control and ±100 the full control effect
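Cells plated overnight at 1500 cells/well, then exposed to library compounds with dopamine controls for 90 minutes at 37 degrees C. DiscoveRx reagent added for 30–60 minutes at room temperature; luminescence read, quantitative HTS format.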
The depositor's hits bear a star; ? = inconclusive; / = no result given; [ ] = another dose, or the depositor's remark. Unless noted, the call rests on the fitted dose curve; in most records, active means well fitted inhibition curve with a large enough effect; inconclusive means small, poorly fitted or top-dose-only effect; inactive means flat fitted curve, though single readings scatter.

SMILES | TDP1 cell CPT | DRD3 agonist | ClpP mod | DT40 TDP1 no CPT | IL-1B inflam inh | DRD3 antagonist
Cc1ccccc1NC(NC(=O)OCCn1c([N+](=O)[O-])cnc1C)C(Cl)(Cl)Cl (centres undefined) | -11.7% | -5.3 | -4.7% | -26.3% | 31.1 | -63.0*
Cc1cc(NC(=S)N(CCN2CCOCC2)Cc2ccccc2F)ccc1Cl | ? | -18.4 | / | 18.4µM* | -58.5* | ?
O=C(CC1CS(=O)(=O)CC1CC(=O)Oc1ccccc1F)Oc1ccccc1F (centres undefined) | -19.8% | -3.3 | -1.2% | -12.9% | -0.9 | 7.5
COc1ccc2c(c1)c(C(=O)N/N=C/c1ccc(OC)c(OC)c1)c(C)n2C | 18.4µM* | -8.7 | 1.4% | 11.6µM* | -11.4 | -2.2
CCN(CC)CCCn1c2c(c(SCC(=O)Nc3nccs3)nc1=O)CCC2 | -13.1% | -0.3 | / | 0.7% | -7.2 | 7.5
COCCN(CCOC)c1nc(-c2ccc([N+](=O)[O-])cc2)nc2ccccc12 | 0.581µM* | 14.9 | 2.9% | 6.51µM* | 8.6 | 52.5
Nc1cccc2[nH]cnc12 | -5.0% | / | -26.3% | 0.1% | / | /
Fc1cccc(CCN2CCNC[C@H]2Cc2cccc3ccccc23)c1 | ? | 19.9 | 0.4% | ? | -59.6* | 26.7
Cc1ccc(C)c(CN2C(=O)CSc3ccc(C(=O)N4CCCC4)cc32)c1 | ? | -0.1 | / | ? | -20.7 | 2.4
Cc1ccccc1C1(CC(=O)N2CCCCC2C)CC(=O)N(Cc2cccnc2)C1=O (centres undefined) | 17.3%[9.04 µM] | / | / | ? | / | /
O=S(=O)(c1ccccc1)c1nnn2c1nc(NC1CCCCCC1)c1sccc12 | -23.6% | 7.0 | -7.2% | -17.5% | / | /
c1ccc(COc2ncnc3c2ncn3CCCNCC2CCCO2)cc1 (centres undefined) | -12.1% | -5.9 | -1.4% | -11.6% | -5.0 | -18.1
CCOC(=O)c1cnc2c(C(F)(F)F)cccc2c1Nc1cccc(C(=O)OC)c1 | ? | -4.1 | -15.3% | 14.6µM* | / | /
CC1=[N+](C)c2ccc3ccccc3c2C1(C)C | 2.59µM* | -2.7 | -25.0% | 2.31µM* | -15.1 | -1.9
COc1cc(CC(=O)NCc2ccc3c(c2)OCO3)cc(OC)c1OC | -24.7% | 0.0 | 0.8% | -19.9% | 1.3 | 7.6
CC(=O)Cc1nsc(NC(=O)c2ccc(-c3cccc(Cl)c3)o2)n1 | 16.4µM* | 0.8 | -19.1% | 16.4µM* | -29.4 | -0.3
Cc1cccc(N2C(=O)N(Cc3cccc(C#N)c3)c3ccccc3S2(=O)=O)c1 | ? | 5.3 | -3.7% | ? | / | /
COc1ccc(Br)cc1CN1CCN(C(=O)c2cccc(F)c2)CC1 | -28.1% | -13.3 | / | ? | -12.6 | -9.1
COc1ccc(CNC(=O)C(C#N)c2nc3ccccc3nc2N2CCN(C)CC2)cc1 (centres undefined) | ? | -12.8 | -1.3% | -29.3% | -51.7* | ?
Cc1ccc(S(=O)(=O)N(C)Cc2nc(-c3ccc(Br)cc3)no2)cc1 | ? | -5.2 | -2.0% | 18.4µM* | 43.5 | -29.1
COc1cccc(OCC(O)CNC(C)c2ccccc2)c1 (centres undefined) | ? | 9.0 | -1.0% | ? | -25.2 | -1.3
COc1cccc(-n2ccnc2SCC(=O)Nc2ccc(Cl)c(Cl)c2)c1 | -25.8% | -24.2 | -6.3% | ? | / | /
CCOc1ccc(N=c2cc(-c3ccc(OC)cc3)oc3ccccc23)cc1 | 25.9µM* | 17.0 | -1.1% | 25.9µM* | -13.7 | -7.6
c1ccc(Nc2c(-c3c[nH]c4ccccc34)nc3ccccn23)cc1 | 14.6µM* | 1.7 | 4.1% | 11.6µM* | / | /
Cc1ccc(-c2ccc(SCC(=O)c3ccccc3)nn2)cc1 | -18.4% | 1.0 | -2.1% | ? | 3.7 | 1.8
SMILES | TDP1 cell CPT | DRD3 agonist | ClpP mod | DT40 TDP1 no CPT | IL-1B inflam inh | DRD3 antagonist
CSCCC(N=C(NS(=O)(=O)c1ccccc1)c1ccccc1)C(=O)O (centres undefined) | -22.2% | -1.2 | / | -0.2% | 1.6 | 8.9
Cc1ccc(S(=O)(=O)Nc2cccc(C(=O)NCC3(N4CCCCC4)CCCCC3)c2)cc1F | ? | -3.5 | / | -18.4% | ? | -0.1
COc1ccc(C2OC34CCCCC3C(C#N)(C#N)C2(C#N)C(=N)O4)cc1 (centres undefined) | 5.8µM* | 5.6 | 11.2µM* | 7.31µM* | 19.2 | 0.0
Cn1cc(S(=O)(=O)c2ccccc2)c(=O)c2cc(F)c(N3CCCC3)cc21 | -17.0% | -23.9 | -15.9% | -20.8% | / | /
COC(=O)[C@@]12CCCCN1[C@H](c1ccc(-c3ccc(OC)cc3)cc1)[C@H]1C(=O)N(C)C(=O)[C@H]12 | 11.6µM* | 9.0 | -8.3% | 9.2µM* | -1.4 | 10.7
Cc1ccc(C(NC(=O)Cc2cccs2)C(=O)Nc2ccc(C(C)C)cc2)cc1 (centres undefined) | 16.4µM* | -8.7 | -1.2% | ? | / | /
Fc1cccc(CCN2CCNC[C@@H]2c2ccccc2)c1 | ? | -27.4 | -4.5% | ? | 0.0 | -14.7
CCCCn1c(N)c(N(CCC(C)C)C(=O)CC2CCCC2)c(=O)[nH]c1=O | 5.0% | -2.9 | -1.5% | -17.8% | -1.6 | 10.1
O=C(Cc1c(F)cccc1Cl)Nc1ccccc1N1CCCCC1 | 16.4µM* | -1.5 | -3.6% | ? | 15.3 | 1.8
CCOc1ccc(-n2nc(CO)c(C(=O)NCC(C)O)n2)cc1 (centres undefined) | 11.5% | 5.1 | 14.1µM* | 6.3% | / | /
CCOCCCNC(=O)NC(C)c1c(-n2cccc2)sc2c1CCN(CC)C2 (centres undefined) | 13µM* | -14.9 | 5.4% | 16.4µM* | / | /
COCCn1c(=S)[nH]c2cc(C(=O)N3CCN(Cc4ccc5c(c4)OCO5)CC3)ccc2c1=O | ? | -21.3 | -4.0% | 18.4µM* | -18.0 | 14.0
